In PubChem BioAssay AID1565 (Sanford-Burnham Center for Chemical Genomics, 2009):
Hit rate of the full screen: of about 290,000 compounds, about 3,200 (1.1%) were called active. The entries come from a sample that favours actives as a whole. Unmarked numbers belong to inactive results. No stated cut-off is given here; in the data, active means inhibition above about 60%; inactive means the rest.

The molecules below were run against Phosphoethanolamine/phosphocholine phosphatase (Homo sapiens) (UniProt Q8TCT1) (assay: PubChem AID 1565). Conditions: recombinant PHOSPHO1, absorbance phosphatase assay; at 13.3 µM; active compounds read high.
Phosphoethanolamine/phosphocholine phosphatase (Homo sapiens), sequence (Q8TCT1 whole entry, looked up): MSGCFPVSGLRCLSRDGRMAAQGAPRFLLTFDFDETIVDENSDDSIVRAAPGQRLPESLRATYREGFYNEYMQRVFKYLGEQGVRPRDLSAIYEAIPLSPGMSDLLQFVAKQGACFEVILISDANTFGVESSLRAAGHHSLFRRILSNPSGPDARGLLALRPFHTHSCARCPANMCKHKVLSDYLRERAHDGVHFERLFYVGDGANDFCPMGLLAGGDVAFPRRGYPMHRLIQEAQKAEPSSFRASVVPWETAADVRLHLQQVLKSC
Work on `CCOC(=O)N1CCN(CCC(=O)Nc2ccccc2)CC1` yielded an inhibition of 44.4%. Molecule `CCS(=O)(=O)NCCc1ccc(OC)c(OC)c1` has an inhibition of -2.4%. `O=C(CN1CCN(C/C=C/c2ccccc2)CC1)Nc1ccc(F)cc1F` showed an inhibition of 35.8%. For `O=C(CSc1nnc(-c2cccs2)n1-c1ccccc1)N1CCN(C(=O)c2ccco2)CC1`, the inhibition was 89.7% (active). With `CCc1nnc(NC(=O)CSCc2cc(=O)n3cc(C)sc3n2)s1` the inhibition was 6.8%. `Cc1cccnc1CCNC(=O)C1CCC(=O)N(Cc2cccc(F)c2)C1` (stereo not drawn) gave an inhibition of 24%. For `O=Cc1c(NCCc2cccc(F)c2)c2ccccc2[nH]c1=O`, the inhibition was 19.2%. In the case of `C=CCn1c(-c2ccccc2OCC)n[nH]c1=S`, the inhibition is reported as -30.9%. `CCc1cccc(C)c1NC(=O)CSc1nnc(-c2ccco2)n1N` gave an inhibition of 22.6%. Molecule `CCCn1c(SCC(=O)N2CCc3ccccc32)nnc1-c1ccncc1` has an inhibition of 1.6%. With `O=C(CSc1nnc2scc(-c3ccc(F)cc3)n12)NCc1ccco1` the inhibition was 67.4% (active). For `NC(=O)C(Cc1ccccc1)NC(=O)C12CC3CC(CC(C3)C1)C2` (stereo not drawn), the inhibition was 24.1%. Work on `Cc1[nH]c(C)c(S(=O)(=O)N2CCN(c3cccc(C(F)(F)F)c3)CC2)c1C(=O)N1CCCC1` yielded an inhibition of 12.1%. `CCOC(=O)N1CCN(C(c2cccnc2)c2ccc3cccnc3c2O)CC1` (stereo not drawn) was tested, and the inhibition was 96.9% (active). In the case of `O=C(O)c1cccc(N2C(=O)Nc3ccccc3N2O)c1`, the inhibition is reported as 8.3%. `c1ccc(Cc2nn3c(Cn4cnc5ccccc54)nnc3s2)cc1` gave an inhibition of 45.1%. In the case of `COCC1CCN(C(=O)c2ccc3oc(Cc4ccccc4)nc3c2)C1` (stereo not drawn), the inhibition is reported as 27.6%. Molecule `CC1CCN(CC(=O)c2c[nH]c3ccccc23)CC1` has an inhibition of 47.6%. `Cc1c(Cl)cnc(NC(=O)COC(=O)c2ccc(S(=O)(=O)NCc3ccco3)cc2)c1Cl` gave an inhibition of -11.7%. For `CCn1c(COc2c(C)cccc2C)nnc1SCc1nc2ccccc2c(=O)[nH]1`, the inhibition was 29.2%. Molecule `Cc1c(CCC(=O)O)c(=O)oc2cc(OCc3ccc(Br)cc3)ccc12` has an inhibition of 4.7%. With `O=[N+]([O-])c1ccc2c(c1)Nc1nc3ccccc3nc1N2` the inhibition was 29.5%. For `Cc1cc(NC(=O)c2ccccc2C)no1`, the inhibition was 19.1%. With `O=c1cc(Cl)c2ccccc2n1-c1ccccc1` the inhibition was 19.9%. With `COc1cc(/C=N/n2c(C)n[nH]c2=S)ccc1OCc1ccccc1` the inhibition was 69.1% (active). With `O=C(C1CC1)N1N=C2CCCCC2C1(O)C(F)(F)F` (stereo not drawn) the inhibition was 60.9% (active). `COC(=O)[C@@H](Cc1ccccc1)NC(=O)NCCc1ccccc1` showed an inhibition of 34%. `Cc1ccc2c(CSc3nncs3)cc(=O)oc2c1` was tested, and the inhibition was 76.1% (active).
